Among all 48,000 compounds or so, about 13,000 (27%) showed an effect of 50% or more. Some of the results follow.
tested on: Wolbachia pipientis; assay: Anti-Wolbachia Cell-Based Screen; type: functional; design: scale not given: in the data most compounds retested in dose-response had high values; conditions: 5 µM

Point of comparison: `CS(=O)(=O)NCCC(=O)N1CCC(Cc2ccc(CO)cc2)C1` (configuration not stated), “Percent Effect” value 5.18%. Against it:
- CC1CN(C(=O)c2cc(=O)[nH]c3ccc(F)cc23)CCO1 (configuration not stated) — lower, 4.129%
- CN(C)CCCNC(=O)CNC(=O)N1CCc2c([nH]c3ccccc23)C1 — higher, 22.94%
- CN(C)CCNC(=O)CNC(=O)N1CCc2c([nH]c3ccc(Cl)cc23)C1 — higher, 31.1%
- CN(CC(=O)N1CCc2[nH]c3ccccc3c2C1)CC1OCCO1 — higher, 105.4%
- O=C(CNC(=O)N1CCc2c([nH]c3ccc(Cl)cc23)C1)N1CCOCC1 — higher, 10.93%
- CN(CC(=O)N1CCc2[nH]c3ccc(F)cc3c2C1)CC1OCCO1 — higher, 90.48%
- O=C(CN1CCc2[nH]c3ccccc3c2C1)NCc1ccco1 — lower, -4.019%
- Cc1ccc2[nH]c3c(c2c1)CN(C(=O)CN(C)CC1OCCO1)CC3 — higher, 95.71%
- CN(C)C[C@@H]1[C@H]2CN(C(=O)c3cc(=O)[nH]c4ccc(F)cc34)C[C@@H]12 — lower, -6.499%
- c1ccc2c(NCC3(N4CCOCC4)CCSC3)ncnc2c1 (configuration not stated) — lower, -37.37%
- CSCCC(C)NC(=O)c1cccc(-c2n[nH]c(C)n2)c1 (configuration not stated) — lower, -6.222%
- CCC(CC)NC(=O)c1ccc2c(c1)C(c1nc[nH]n1)CN2S(C)(=O)=O (configuration not stated) — lower, -0.8083%
- CC(CO)NC(=O)c1ccc2[nH]/c(=N\S(C)(=O)=O)sc2c1 (configuration not stated) — higher, 96.98%
- CSCCC(CO)NC(=O)c1ccc2[nH]/c(=N\S(C)(=O)=O)sc2c1 (configuration not stated) — higher, 102%
- COc1ccnc(N(C)Cc2ccco2)n1 — higher, 6.13%
- Cc1nn(C)c(C)c1CN(C)c1nc(C2CC2)nc2c(C)nn(C)c12 — higher, 9.92%
- Cc1nn(C)c2c(N(C)Cc3cccs3)nc(C3CC3)nc12 — higher, 84.71%
- Cc1nn(C)c2c(N(C)Cc3ccco3)nc(C3CC3)nc12 — higher, 91.93%
- Cc1nn(C)c2c(NCc3cccnc3)nc(C3CC3)nc12 — lower, -0.9652%
- Cc1nn(C)c2c(NCc3ccccc3F)nc(C3CC3)nc12 — lower, -10.39%
- O=C(NCCCO)c1cnc(-c2ccccc2)nc1O — lower, -7.002%
- Cc1cc(N2CCCC(OC(=O)CCN3CCCC3=O)C2)nc(C)n1 (configuration not stated) — lower, -12.05%
- Cc1cnn(CC2CN(CCN3CCCC3=O)CCO2)c1 (configuration not stated) — lower, -2.569%
- CC(=O)N1CCN(c2cc(C3CN(C)CCO3)nc(C)n2)CC1 (configuration not stated) — lower, -11.29%
- CC(CCN1CCCC1=O)NCc1cnc(C2CCC2)s1 (configuration not stated) — higher, 5.748%
- Cc1nc(NCCN2CCCC2=O)cc(C2CN(C)CCO2)n1 (configuration not stated) — higher, 121.4%
- Cc1nc(NCCN2CCCC2=O)cc(C2CN(C(C)C)CCO2)n1 (configuration not stated) — higher, 108.1%
- Cc1ccc(CNCC2CCCn3ccnc32)s1 (configuration not stated) — lower, -4.636%
- O=C(NC1(c2cccc(F)c2)CCOCC1)c1ccccn1 — higher, 10.14%
- CC(C)C(NC(=O)c1ccccc1F)C(=O)Nc1cnn(C)c1 (configuration not stated) — higher, 10.34%
- Cn1cc(C2=NOC(C(=O)NC3(c4ccccc4)CCCC3)C2)cn1 (configuration not stated) — higher, 117.7%
- Cn1cc(C2=NOC(C(=O)NC3(c4ccccc4F)CCCC3)C2)cn1 (configuration not stated) — higher, 111.1%
- CC(=O)c1cc(C(=O)NC2(c3ccccc3)CCC2)n(C)c1 — lower, -2.692%
- Cn1cc(N2CCC(NC(=O)c3ccccc3F)C2=O)cn1 (configuration not stated) — lower, 1.627%
- O=C(NC1(c2cccc(F)c2)CCOCC1)c1ccoc1 — lower, -9.671%
- Cn1cc(C2=NOC(C(=O)NC3(c4cccc(F)c4)CCCC3)C2)cn1 (configuration not stated) — higher, 105.1%
- O=C(CCCn1cncn1)NC1(c2ccccc2)CCC1 — lower, -7.229%
- N[C@@H]1c2ccccc2C2(CCN(C(=O)c3cncc(Cl)c3)CC2)[C@H]1O — lower, -1.083%
- CCN(Cc1noc(C)n1)C(=O)C(c1cccc(C)c1)N(C)C (configuration not stated) — lower, 1.236%
- CSc1cc2c(cc1NC(=O)NCCn1ccnc1)OCCO2 — higher, 8.638%
- COCc1ccccc1C(=O)NS(=O)(=O)c1ccc2c(c1)CCC(=O)N2 — lower, -32.38%
- COc1ccc2c(c1)C(C(=O)N(C)CCCc1cnn(C)c1)CC(=O)N2 (configuration not stated) — lower, -51.57%
- CC(=O)N1CCN(Cc2ccc(OCc3nccn3C)cc2)CC1 — higher, 94.07%
- Cn1ccnc1COc1ccc(CO)cc1 — lower, 4.503%
- Cn1ccnc1COc1ccc(CN2CCC(C(N)=O)CC2)cc1 — higher, 122.5%
- Cn1ccnc1COc1ccc(CN2CCN(CCO)CC2)cc1 — lower, -5.223%
- CCOC(=O)N1CCN(Cc2ccc(OCc3nccn3C)cc2)CC1 — lower, 3.799%
- Cn1ccnc1COc1ccc(CSc2nnnn2C2CC2)cc1 — lower, -14.27%
- Cn1ccnc1COc1ccc(CSc2nnnn2C)cc1 — higher, 6.685%
- COCCN1CCN(Cc2ccc(OCc3nccn3C)cc2)CC1 — higher, 100.2%
- Cn1ccnc1COc1ccc(CSc2nncn2C2CC2)cc1 — lower, -10.32%
- CC1CCCN(Cc2ccc(OCc3nccn3C)cc2)C1 (configuration not stated) — higher, 64.75%
- Cn1ccnc1COc1ccc(COC(=O)C2CCCO2)cc1 (configuration not stated) — lower, 0.9583%
- CCCN1C[C@H]2CC[C@@H]1CN(Cc1cccc(O)c1)C2 — higher, 9.983%
- CC(=O)c1ccc(N2CCCC(CO)(Cc3ccccc3C)C2)nc1 (configuration not stated) — lower, -1.793%
- Cc1cccc(SC2CCN(C(=O)CCNS(C)(=O)=O)CC2)c1 — higher, 90.55%
- CSCC(=O)N1CCC(Oc2cccc(C)c2)CC1 — lower, 1.414%
- COc1cccc(OC2CN(C(=O)CCn3cnnn3)C2)c1 — lower, -0.2846%
- Cc1cccc(SC2CCN(Cc3nc(CC4CC4)no3)CC2)c1 — lower, -16.83%
- Cc1ccccc1SC1CCN(C(=O)[C@H]2[C@@H]3CNC[C@@H]32)CC1 — lower, -39.6%
- Cc1ccccc1N1CCCN(C(=O)CCCS(N)(=O)=O)CC1 — lower, -5.383%
- Cc1ccccc1SC1CCN(C(=O)CCCS(N)(=O)=O)CC1 — higher, 85.51%
- Cc1cccc(OC2CCN(C(=O)CNC(=O)N(C)C)CC2)c1 — lower, 0.03491%
- Cc1cccc(SC2CCN(C(=O)CCCn3cnnn3)CC2)c1 — higher, 97.25%
- Cc1ccccc1C1CCN(C(=O)CCNS(C)(=O)=O)C1 (configuration not stated) — lower, -0.3491%
- CC(=O)NCCCC(=O)N1CCC(Sc2cccc(C)c2)CC1 — higher, 104.7%
- O=C(Nc1ccc2c(c1)OCO2)N1CCCC1c1ccco1 (configuration not stated) — lower, -0.7591%
- Cc1nc(CN2C[C@@H](CN3CCOCC3)[C@@H](CO)C2)c2ccccn12 — higher, 6.539%
- COCC(=O)N1CCc2nc(C(=O)N(C)C)sc2CC1 — lower, -18.32%
- CN(Cc1ccc(C#N)cc1)Cc1noc(C(C)(C)C)n1 — lower, 1.419%
- Cc1ccccc1CCC1CCCN(Cc2c(C)[nH]c(=O)[nH]c2=O)C1 (configuration not stated) — higher, 11.3%
- Cc1cnccc1N1CCCN(C(=O)CCCS(N)(=O)=O)CC1 — higher, 5.967%
- Cc1cccc(SC2CCN(C(=O)CCCS(N)(=O)=O)CC2)c1 — higher, 79.05%
- NS(=O)(=O)CCCC(=O)N1CCC2(CC1)c1ccccc1CC2O (configuration not stated) — lower, -16.64%
- Cc1ncsc1-c1nnc(C2CCN(Cc3cccc(Cl)c3)CC2)o1 — higher, 113.8%
- COc1cccc(CN2CC[C@H](c3nnc(C)o3)C2)c1 — higher, 12.81%
- Cc1ncsc1-c1nc(-c2cccc(CN3CCOCC3)c2)no1 — lower, 1.772%
- COc1cccc(CN2CCC(c3nnc(-c4cnc(C)cn4)o3)C2)c1 (configuration not stated) — higher, 84.16%
- Cc1cccc(CN2CCC(c3nnc(-c4scnc4C)o3)CC2)c1 — higher, 109.5%
- COc1cccc(CN2CC[C@H](c3nnc(-c4ccco4)o3)C2)c1 — higher, 18.39%
- Cc1nc(CN2CCN(CC(=O)Nc3c(C)cccc3C)CC2)no1 — lower, 0.7695%
- COc1ccc(C(O)C(=O)N2CCC(c3nccn3C(C)C)CC2)cc1 (configuration not stated) — lower, -20.71%
- CC(NC(=O)c1ccoc1)C(=O)N(C)Cc1ccc(O)cc1 (configuration not stated) — lower, -3.093%
- Cc1nn(C)c(Cl)c1C(=O)NCC(c1ccsc1)N(C)C (configuration not stated) — lower, -1.114%
- Cc1noc(C)c1C(=O)NCC(c1ccc(F)cc1)N(C)C (configuration not stated) — lower, -4.601%
- CCN(CC)C(CNC(=O)c1c(C)noc1C(C)C)c1ccsc1 (configuration not stated) — higher, 108.9%
- Cc1nn(-c2ccccc2)nc1C(=O)NCC(c1ccsc1)N(C)C (configuration not stated) — lower, -0.008163%
- Cc1noc(C)c1C(=O)NCC(c1ccsc1)N(C)C (configuration not stated) — higher, 115.3%
- Cc1cc(NC(=O)NCC(c2ccsc2)N(C)C)n(C)n1 (configuration not stated) — lower, -2.678%
- Cc1noc(C(C)C)c1C(=O)NCC(c1ccsc1)N(C)C (configuration not stated) — lower, -2.505%
- CN(C)C(CNC(=O)c1ncoc1-c1ccccc1)c1ccsc1 (configuration not stated) — lower, -4.122%
- Cc1cc(C(=O)NCC(c2ccsc2)N(C)C)no1 (configuration not stated) — higher, 113.7%
- CC(c1cc(F)ccc1F)N1CCN(C(=O)c2ccc(=O)[nH]c2)CC1 (configuration not stated) — lower, -31.75%
- O=C(O)C(F)(F)F.c1csc(CN2CCc3ncnc(C4CCOC4)c3CC2)c1 (configuration not stated) — lower, -9.496%
- Cn1nnc2c1CCN(C(=O)C1CCC1)C2COCCN1CCCC1.O=C(O)C(F)(F)F (configuration not stated) — lower, -13.51%
- COCC(=O)N[C@@H]1CN(Cc2c[nH]nc2-c2cccs2)C[C@H]1O — higher, 113.8%
- O=C(N[C@@H]1CN(Cc2c[nH]nc2-c2ccccc2)C[C@H]1O)c1cc[nH]n1 — higher, 121.8%
- COc1ccc(-c2n[nH]cc2CN2CCSCC2)c(OC)c1 — lower, 5.008%
- Cc1n[nH]cc1CNC(=O)CCCc1cccs1 — lower, -6.834%
- CCC[C@H]1CN(CCS(C)(=O)=O)C[C@@H]1NC(=O)c1cc[nH]n1 — lower, -12.34%
- COCCN1C(=O)CO[C@H]2CN(Cc3c[nH]nc3-c3ccccc3)C[C@@H]21 — lower, -12.21%

Reference: ChEMBL document CHEMBL3988442, “University of Dundee, Small-Polar-MMV Screening Library” (2021)
